{"source": "the supplement of paper PMC8728848", "experiment_in_all_cases": "glycan array binding signal (z-score within array); higher = stronger binding", "settings_in_all_cases": "glycan notation: IUPAC condensed, linker removed", "key": {"[1]": {"target": "Fuc(a1-2)Gal(b1-4)[Fuc(a1-3)]GlcNAc(b1-3)GalNAc", "outline": "(§1)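 Glycan array data came from 3228 arrays in the Consortium for Functional Glycomics database, and only arrays with an available protein sequence were kept. Glycan names were put into IUPAC-condensed notation, and columns mapping to the same glycan were averaged. The binding signal is a within-array Z-score, averaged across arrays of one protein sequence run at different concentrations or buffers and across linkers. A negative Z-score can be read as non-binding.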"}, "[2]": {"target": "Fuc(a1-2)[Gal(a1-3)]Gal(b1-3)GlcNAc", "outline": "as §1"}, "[3]": {"target": "Fuc(a1-2)[Gal(a1-3)]Gal(b1-3)GlcNAc(b1-2)Man(a1-3)[Fuc(a1-2)[Gal(a1-3)]Gal(b1-3)GlcNAc(b1-2)Man(a1-6)]Man(b1-4)GlcNAc(b1-4)GlcNAc", "outline": "as §1"}, "[4]": {"target": "Fuc(a1-2)[Gal(a1-3)]Gal(b1-3)GlcNAc(b1-2)Man(a1-3)[Fuc(a1-2)[Gal(a1-3)]Gal(b1-3)GlcNAc(b1-2)Man(a1-6)]Man(b1-4)GlcNAc(b1-4)[Fuc(a1-6)]GlcNAc", "outline": "as §1"}, "[5]": {"target": "Fuc(a1-2)[Gal(a1-3)]Gal(b1-3)GlcNAc(b1-6)GalNAc", "outline": "as §1"}, "[6]": {"target": "Fuc(a1-2)[Gal(a1-3)]Gal(b1-4)Glc", "outline": "as §1"}, "[7]": {"target": "Fuc(a1-2)[Gal(a1-3)]Gal(b1-4)GlcNAc", "outline": "as §1"}, "[8]": {"target": "Fuc(a1-2)[Gal(a1-3)]Gal(b1-4)GlcNAc(b1-2)Man", "outline": "as §1"}, "[9]": {"target": "Fuc(a1-2)[Gal(a1-3)]Gal(b1-4)GlcNAc(b1-2)Man(a1-3)[Fuc(a1-2)[Gal(a1-3)]Gal(b1-4)GlcNAc(b1-2)Man(a1-6)]Man(b1-4)GlcNAc(b1-4)GlcNAc", "outline": "as §1"}, "[10]": {"target": "Fuc(a1-2)[Gal(a1-3)]Gal(b1-4)GlcNAc(b1-2)Man(a1-3)[Fuc(a1-2)[Gal(a1-3)]Gal(b1-4)GlcNAc(b1-2)Man(a1-6)]Man(b1-4)GlcNAc(b1-4)[Fuc(a1-6)]GlcNAc", "outline": "as §1"}, "[11]": {"target": "Fuc(a1-2)[Gal(a1-3)]Gal(b1-4)GlcNAc(b1-3)GalNAc", "outline": "as §1"}, "[12]": {"target": "Fuc(a1-2)[Gal(a1-3)]Gal(b1-4)GlcNAc(b1-6)GalNAc", "outline": "as §1"}, "[13]": {"target": "Fuc(a1-2)[Gal(a1-3)]Gal(b1-4)[Fuc(a1-3)]GlcNAc", "outline": "as §1"}, "[14]": {"target": "Fuc(a1-3)[Gal(b1-4)]GlcNAc(b1-2)Man(a1-3)[Fuc(a1-3)[Gal(b1-4)]GlcNAc(b1-2)Man(a1-6)]Man(b1-4)GlcNAc(b1-4)GlcNAc", "outline": "as §1"}, "[15]": {"target": "Fuc(a1-3)[Gal(b1-4)]GlcNAc(b1-3)Gal(b1-3)[Fuc(a1-4)]GlcNAc", "outline": "as §1"}, "[16]": {"target": "Fuc(a1-3)[Gal(b1-4)]GlcNAc(b1-3)Gal(b1-4)[Fuc(a1-3)]GlcNAc(b1-3)Gal(b1-4)[Fuc(a1-3)]GlcNAc", "outline": "as §1"}, "[17]": {"target": "Fuc(a1-3)[Gal(b1-4)]GlcNAc(b1-6)GalNAc", "outline": "as §1"}, "[18]": {"target": "Fuc(a1-3)[Gal3S(b1-4)]GlcNAc6S", "outline": "as §1"}, "[19]": {"target": "Gal(a1-3)Fuc(a1-2)Gal(b1-4)GlcNAc(b1-3)[Gal(a1-3)Fuc(a1-2)Gal(b1-4)GlcNAc(b1-6)]GalNAc", "outline": "as §1"}, "[20]": {"target": "Gal(b1-3)GlcNAc(b1-2)Man(a1-3)[Gal(b1-3)GlcNAc(b1-2)Man(a1-6)]Man(b1-4)GlcNAc(b1-4)GlcNAc", "outline": "as §1"}, "[21]": {"target": "Gal(b1-3)GlcNAc(b1-3)Gal(b1-4)GlcNAc(b1-3)Gal(b1-4)GlcNAc(b1-2)[Gal(b1-3)GlcNAc(b1-3)Gal(b1-4)GlcNAc(b1-3)Gal(b1-4)GlcNAc(b1-6)]Man(a1-6)[Gal(b1-3)GlcNAc(b1-3)Gal(b1-4)GlcNAc(b1-3)Gal(b1-4)GlcNAc(b1-2)Man(a1-3)]Man(b1-4)GlcNAc(b1-4)[Fuc(a1-6)]GlcNAc", "outline": "as §1"}, "[22]": {"target": "Gal(b1-4)GlcNAc(b1-2)Man(a1-3)Man(b1-4)GlcNAc(b1-4)GlcNAc", "outline": "as §1"}, "[23]": {"target": "Gal(b1-4)GlcNAc(b1-2)Man(a1-3)[GlcNAc(b1-2)Man(a1-6)]Man(b1-4)GlcNAc(b1-4)GlcNAc", "outline": "as §1"}, "[24]": {"target": "Gal(b1-4)GlcNAc(b1-2)[Gal(b1-4)GlcNAc(b1-4)]Man(a1-3)[Gal(b1-4)GlcNAc(b1-2)Man(a1-6)]Man(b1-4)GlcNAc(b1-4)GlcNAc", "outline": "as §1"}, "[25]": {"target": "Gal(b1-4)GlcNAc(b1-3)Gal(b1-3)GalNAc", "outline": "as §1"}, "[26]": {"target": "Gal(b1-4)GlcNAc(b1-3)Gal(b1-3)GlcNAc", "outline": "as §1"}, "[27]": {"target": "Gal(b1-4)GlcNAc(b1-3)Gal(b1-4)Glc", "outline": "as §1"}, "[28]": {"target": "Gal(b1-4)GlcNAc(b1-3)Gal(b1-4)GlcNAc(b1-3)Gal(b1-4)GlcNAc(b1-2)Man(a1-3)[Gal(b1-4)GlcNAc(b1-3)Gal(b1-4)GlcNAc(b1-3)Gal(b1-4)GlcNAc(b1-2)Man(a1-6)]Man(b1-4)GlcNAc(b1-4)[Fuc(a1-6)]GlcNAc", "outline": "as §1"}}, "note": "The entries come from a sample that favours the strongest signals as a whole."}
{"binder": "EEA (Euonymus europaeus) (protein) MASTIIATGPTYRVYCRAAPNYNMIVGKGVAFLAPIDETNELQYWYKDDTYSYIKDEAGLPAFSLVNKATGLTLKHSNHHPVPVKLVTYNPNVVDESVLWSQADDRGDGYSAIRSLTNPASHLEAAPLNDWSYNGAIIMGGVWIDAYNQQWKIEPHTG", "values": [{"measurement": "glycan array binding signal (z-score)", "setting": "[1]", "value": 0.023}, {"measurement": "glycan array binding signal (z-score)", "setting": "[2]", "value": 5.83}, {"measurement": "glycan array binding signal (z-score)", "setting": "[3]", "value": 5.22}, {"measurement": "glycan array binding signal (z-score)", "setting": "[4]", "value": 3.76}, {"measurement": "glycan array binding signal (z-score)", "setting": "[5]", "value": 3.77}, {"measurement": "glycan array binding signal (z-score)", "setting": "[6]", "value": 4.49}, {"measurement": "glycan array binding signal (z-score)", "setting": "[7]", "value": 6.17}, {"measurement": "glycan array binding signal (z-score)", "setting": "[8]", "value": 3.94}, {"measurement": "glycan array binding signal (z-score)", "setting": "[9]", "value": 11.4}, {"measurement": "glycan array binding signal (z-score)", "setting": "[10]", "value": 5.12}, {"measurement": "glycan array binding signal (z-score)", "setting": "[11]", "value": 4.01}, {"measurement": "glycan array binding signal (z-score)", "setting": "[12]", "value": -0.195}, {"measurement": "glycan array binding signal (z-score)", "setting": "[13]", "value": -0.181}, {"measurement": "glycan array binding signal (z-score)", "setting": "[14]", "value": -0.21}, {"measurement": "glycan array binding signal (z-score)", "setting": "[15]", "value": -0.169}, {"measurement": "glycan array binding signal (z-score)", "setting": "[16]", "value": -0.252}, {"measurement": "glycan array binding signal (z-score)", "setting": "[17]", "value": -0.124}, {"measurement": "glycan array binding signal (z-score)", "setting": "[18]", "value": -0.209}, {"measurement": "glycan array binding signal (z-score)", "setting": "[19]", "value": 4.66}, {"measurement": "glycan array binding signal (z-score)", "setting": "[20]", "value": -0.157}, {"measurement": "glycan array binding signal (z-score)", "setting": "[21]", "value": -0.049}, {"measurement": "glycan array binding signal (z-score)", "setting": "[22]", "value": -0.282}, {"measurement": "glycan array binding signal (z-score)", "setting": "[23]", "value": -0.235}, {"measurement": "glycan array binding signal (z-score)", "setting": "[24]", "value": -0.173}, {"measurement": "glycan array binding signal (z-score)", "setting": "[25]", "value": -0.23}, {"measurement": "glycan array binding signal (z-score)", "setting": "[26]", "value": -0.101}, {"measurement": "glycan array binding signal (z-score)", "setting": "[27]", "value": -0.156}, {"measurement": "glycan array binding signal (z-score)", "setting": "[28]", "value": -0.144}]}
